About 83,000 compounds went through this panel and 20% of them were active in at least one assay; those are over-represented in the sample as a whole.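 Treatment: one concentration, 48 hours, 96-well format. Scoring: percent growth, with anything below 10 considered active.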 A number with no mark means an inactive call. Calls of active or inactive are those of the source.

Test systems include HCT-15 colon; HT29 colon; SNB-75 CNS; SNB-19 CNS; U251 CNS; PC-3 prostate; SK-MEL-5 melanoma; UACC-62 melanoma; LOX IMVI melanoma; SK-MEL-28 melanoma.
Common to all, as to experiment: NCI-60 one-dose screen, 48 h (100 = growth as untreated, 0 = no growth, -100 = all killed)
Common to all, as to details: 10 µM unless noted

Take `CC(C)CCC[C@@H](C)[C@H]1CC[C@H]2[C@@H]3CC=C4N(c5ccccc5)C(=O)CC[C@]4(C)[C@H]3CC[C@]12C`: the growth in the experiment on HCT-15 colon is 96.4%; in the experiment on HT29 colon, 90.3%; in the experiment on SNB-75 CNS it was 93.6%; in the experiment on SNB-19 CNS it was 109%; with U251 CNS, 101%; with PC-3 prostate, 80.4%. In addition, the growth was 99.1% with SK-MEL-5 melanoma, 98.9% in the experiment with UACC-62 melanoma, 98% with LOX IMVI melanoma and 106% in the experiment with SK-MEL-28 melanoma.
On to `CC(/C=C/C=C(\C)[C@H](O)[C@H](C)C(=O)O[C@H]1C[C@H](C)C=C2C=C[C@@]3(C)O[C@@H](O)CC(=O)[C@]3(C)[C@H]21)=C\C=C\C(=O)O`, for which the growth in the experiment with HCT-15 colon was 17.3%; in the experiment on HT29 colon it was 0.326% (active); with SNB-75 CNS, -14.2% (active); with SNB-19 CNS, -0.761% (active); in the experiment on U251 CNS, -3.9% (active); in the experiment with PC-3 prostate, 7.61% (active). Besides, the growth with SK-MEL-5 melanoma was -69% (active); with UACC-62 melanoma it was -32% (active); in the experiment with LOX IMVI melanoma it was 6.81% (active); in the experiment on SK-MEL-28 melanoma, -0.848% (active).
As for `Cc1cc[n+](CCCC[n+]2ccc(C)cc2)cc1`, the growth is 93% in the experiment on HCT-15 colon; 113% in the experiment on HT29 colon; 106% in the experiment on SNB-75 CNS; 107% in the experiment on SNB-19 CNS; 102% in the experiment with U251 CNS; 88.7% in the experiment on PC-3 prostate. Besides, the growth in the experiment on SK-MEL-5 melanoma was 99.2%; in the experiment on UACC-62 melanoma, 97.5%; in the experiment with LOX IMVI melanoma it was 94.4%; in the experiment on SK-MEL-28 melanoma, 105%.
Take `COc1cc(-c2nc(SCC(=O)Nc3ccc(C(C)=O)cc3)[nH]c(=O)c2C#N)cc(OC)c1OC`: the growth was 40.2% in the experiment on HCT-15 colon; 6.82% (active) in the experiment with HT29 colon; 38.3% in the experiment with SNB-75 CNS; 58.2% with SNB-19 CNS; 16% in the experiment on U251 CNS; 18% with PC-3 prostate. In addition, the growth in the experiment with SK-MEL-5 melanoma is 15.2%; in the experiment on UACC-62 melanoma it was 36%; in the experiment with LOX IMVI melanoma, 18.5%; in the experiment with SK-MEL-28 melanoma, 57.8%.
On to `Cc1ccccc1C[P+](c1ccccc1)(c1ccccc1)c1ccccc1`, for which the growth with HCT-15 colon was 107%; in the experiment on HT29 colon, 10.5%; in the experiment with SNB-75 CNS, 9.33% (active); in the experiment on SNB-19 CNS it was 28.7%; in the experiment with U251 CNS it was 16.4%; in the experiment with PC-3 prostate, 14.5%. Also, the growth in the experiment with SK-MEL-5 melanoma was -23.2% (active); in the experiment on UACC-62 melanoma, 18.8%; with LOX IMVI melanoma it was 14.7%; with SK-MEL-28 melanoma it was 27.2%.
For `COc1ccc(/C(=C/c2cc(OC)c(OC)c(OC)c2)[N+](=O)[O-])cc1`, the growth is -41.3% (active) in the experiment on HCT-15 colon; -14.2% (active) in the experiment on HT29 colon; 49.2% in the experiment on SNB-75 CNS; 55.2% in the experiment with SNB-19 CNS; 5.34% (active) in the experiment on U251 CNS; 35.1% in the experiment on PC-3 prostate. In addition, the growth with SK-MEL-5 melanoma is 70.7%; in the experiment on UACC-62 melanoma it was -7.25% (active); with LOX IMVI melanoma, -80.3% (active); with SK-MEL-28 melanoma, 1.77% (active).
As to `O=C(Nc1cccc(-n2ccc3c(NC(=O)c4ccccc4)nccc32)c1)c1cccc(C(F)(F)F)c1`, the growth in the experiment on HCT-15 colon was 9.77% (active); in the experiment with HT29 colon, -13.2% (active); in the experiment with SNB-75 CNS it was 44.6%; in the experiment on SNB-19 CNS, 28.5%; in the experiment on U251 CNS, 7.1% (active); in the experiment on PC-3 prostate, 33.2%. In addition, the growth in the experiment with SK-MEL-5 melanoma was -45.4% (active); with UACC-62 melanoma, 29.6%; in the experiment on LOX IMVI melanoma, 8.39% (active); with SK-MEL-28 melanoma it was 40.9%.
As for `COC(=O)c1oc2c(C(C)=O)c(OCCN3CCCCC3)ccc2c1C`, the growth with HCT-15 colon is 110%; in the experiment with HT29 colon it was 133%; in the experiment on SNB-75 CNS, 226%; with SNB-19 CNS it was 125%; in the experiment with U251 CNS, 105%; with PC-3 prostate, 93.9%. Further, the growth in the experiment on SK-MEL-5 melanoma is 102%; in the experiment with UACC-62 melanoma it was 122%; with LOX IMVI melanoma it was 96.5%; in the experiment with SK-MEL-28 melanoma, 133%.
On to `COc1ccc(CCNC=O)cc1OC`, for which the growth was 103% in the experiment on HCT-15 colon; 114% in the experiment on HT29 colon; 80.7% with SNB-75 CNS; 92.4% in the experiment on SNB-19 CNS; 110% in the experiment with U251 CNS; 100% in the experiment on PC-3 prostate. For the same molecule, the growth was 95.5% in the experiment with SK-MEL-5 melanoma, 103% with UACC-62 melanoma, 98.1% in the experiment on LOX IMVI melanoma and 106% in the experiment on SK-MEL-28 melanoma.
As to `CN(C)c1ccc(/C=N/N=C(N)N)cc1`, the growth in the experiment on HCT-15 colon was 49%; in the experiment with HT29 colon, 26.4%; in the experiment with SNB-75 CNS, 66.5%; with SNB-19 CNS it was 74.2%; in the experiment on U251 CNS, 60.2%; in the experiment on PC-3 prostate it was 83.8%. Moreover, the growth in the experiment with SK-MEL-5 melanoma is 47.3%; with UACC-62 melanoma, 72.7%; in the experiment on LOX IMVI melanoma, 70.5%; in the experiment with SK-MEL-28 melanoma, 81.7%.
Regarding `CC(C)CNCC(O)COc1ccc(C(C)(C)c2ccc(OCC(O)CNCC(C)C)cc2)cc1` (stereo not given), the growth in the experiment on HCT-15 colon is 20.1%; in the experiment with HT29 colon it was -8.67% (active); in the experiment with SNB-75 CNS, 63.9%; in the experiment with SNB-19 CNS it was 51.7%; with U251 CNS, -5.63% (active); with PC-3 prostate, 47.4%. Further, the growth in the experiment on SK-MEL-5 melanoma is -95% (active); in the experiment with UACC-62 melanoma, -65.2% (active); in the experiment with LOX IMVI melanoma, -79.9% (active); in the experiment with SK-MEL-28 melanoma, -60.5% (active).
Take `CCOC(=O)NNc1nncc2ccccc12`: the growth in the experiment with HCT-15 colon is 101%; in the experiment on HT29 colon, 104%; in the experiment on SNB-75 CNS, 120%; in the experiment with SNB-19 CNS, 99.2%; with U251 CNS it was 97.2%; in the experiment on PC-3 prostate, 97.7%. In addition, the growth is 105% in the experiment on SK-MEL-5 melanoma, 101% in the experiment with UACC-62 melanoma, 90.8% in the experiment with LOX IMVI melanoma and 122% in the experiment with SK-MEL-28 melanoma.
For `c1ccc(OCC[P+](c2ccccc2)(c2ccccc2)c2ccccc2)cc1`, the growth is 78% in the experiment on HCT-15 colon; 13% in the experiment with HT29 colon; 16.5% in the experiment with SNB-75 CNS; 21.5% in the experiment with SNB-19 CNS; 14.8% with U251 CNS; 11.8% in the experiment with PC-3 prostate. For the same molecule, the growth in the experiment on SK-MEL-5 melanoma is -40.1% (active); in the experiment with UACC-62 melanoma it was 8.25% (active); with LOX IMVI melanoma, 2.69% (active); in the experiment with SK-MEL-28 melanoma, 26.1%.
As for `CCCCCn1ncc(-c2c(O)c(O)cc3c(O)c(-c4c(C)cc5c(-c6cnn(CCCCC)n6)c(O)c(O)cc5c4O)c(C)cc23)n1`, the growth with HCT-15 colon is 14%; with HT29 colon, -20.9% (active); in the experiment with SNB-75 CNS, 34.2%; in the experiment on SNB-19 CNS, 22%; in the experiment on U251 CNS, -33.3% (active); with PC-3 prostate, -25.3% (active). Also, the growth in the experiment with SK-MEL-5 melanoma was -49.2% (active); with UACC-62 melanoma, -11.8% (active); in the experiment with LOX IMVI melanoma it was -40.7% (active); in the experiment with SK-MEL-28 melanoma, 25.9%.

Source of the values: PubChem BioAssay (NCI).
